Screens (PubChem BioAssay)
HT1080 IDH1KD tx: qHTS for induction of synthetic lethality in tumor cells producing 2HG: qHTS for the HT-1080-IDH1KD cell line; HT-1080 IDH1 knockdown viability, ATP luminescence, 48 h; Potency, µM (highest dose often 46.1 µM), most hits filed as cytotoxic; 2% of 360,000 active
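Using the IDH1-knockdown HT-1080 line run in the same batch and compound series as the NT line, viability after 48 h at 37 °C was determined by CellTiter-Glo luminescence and expressed as % activity.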
12-LOX inh: Primary qHTS assay for inhibitors of human arachidonate 12S-lipoxygenase (ALOX12): Round 2; 1.1% of 580,000 active; AID 1671190, 2021; Polyunsaturated fatty acid lipoxygenase ALOX12 (Homo sapiens), P18054; Potency, µM (series often up to 108 µM), actives largely listed as inhibitors; purified 12hLO, xylenol orange hydroperoxide absorbance
Target sequence (P18054 whole entry, looked up): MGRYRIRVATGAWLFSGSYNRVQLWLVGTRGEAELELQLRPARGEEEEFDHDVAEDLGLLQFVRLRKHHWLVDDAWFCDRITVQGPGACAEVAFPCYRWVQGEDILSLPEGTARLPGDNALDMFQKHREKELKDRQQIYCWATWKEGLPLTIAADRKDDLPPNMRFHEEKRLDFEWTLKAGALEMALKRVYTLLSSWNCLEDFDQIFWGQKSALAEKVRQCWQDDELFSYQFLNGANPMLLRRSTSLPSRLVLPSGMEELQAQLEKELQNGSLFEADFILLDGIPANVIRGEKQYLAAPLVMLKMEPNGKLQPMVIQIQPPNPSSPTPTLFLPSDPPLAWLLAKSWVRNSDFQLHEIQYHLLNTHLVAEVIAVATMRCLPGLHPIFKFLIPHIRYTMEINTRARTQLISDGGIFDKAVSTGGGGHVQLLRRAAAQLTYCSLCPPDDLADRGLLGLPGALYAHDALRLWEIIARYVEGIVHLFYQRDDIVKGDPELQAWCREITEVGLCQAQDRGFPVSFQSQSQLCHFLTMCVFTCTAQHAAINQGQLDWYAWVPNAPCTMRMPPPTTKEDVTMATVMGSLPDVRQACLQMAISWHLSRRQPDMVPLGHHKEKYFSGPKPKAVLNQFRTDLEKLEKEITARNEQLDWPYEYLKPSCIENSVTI
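Purified human 12hLO at 150 nM in 25 mM Hepes, 0.01% Triton X-100, pH 7.0, preincubated 15 min at room temperature with compound. Reaction started with 40 uM arachidonic acid, 30 min at room temperature. Hydroperoxide measured by Fe-xylenol orange, 573/405 nm absorbance ratio.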
IL-1B inflam inh: qHTS for Inhibitors of Inflammasome Signaling: IL-1-beta AlphaLISA Primary Screen; AID 743279, 2014; activity change, % at 57.5 µM; 4.7% of 360,000 active; THP-1 LPS/ATP IL-1B secretion, AlphaLISA, 16 h; stronger effect = lower value; in the data active = activity change below about -50%; inconclusive = mostly about -30% to -49%
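THP-1 cells pretreated 1 hr with compounds (up to 57.5 uM final), then stimulated with LPS (250 ng/mL final) plus ATP (1.25 mM final); secreted IL-1B measured by AlphaLISA after 16 hr, decreased signal indicating inhibition.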
TDP1 cell CPT: qHTS for Inhibitors of human tyrosyl-DNA phosphodiesterase 1 (TDP1): qHTS in cells in presence of CPT; chicken DT40 Tdp1-/-;hTDP1 cells + 20 nM CPT, ATP luminescence, 48 h; Potency, µM (top dose mostly 46.2 µM), hits mostly inhibitors; 12% of 420,000 active; also: nearly all actives have a fitted effect of over 55% in size
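Cell growth measured by CellTiter-Glo luminescence after a minimum 48 h, 37 C compound exposure with 20 nM CPT in Tdp1-knockout DT40 cells stably expressing hTDP1, seeded 400/well; qHTS titration format.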
TDP1 cell noCPT: qHTS for Inhibitors of human tyrosyl-DNA phosphodiesterase 1 (TDP1): qHTS in cells in absence of CPT | DT40 Tdp1-/- hTDP1 cells, no CPT, ATP luminescence, 48 h | Potency, µM (doses to about 46.2 µM), usual class: inhibitors | 15% of 420,000 active | AID 686978, 2013; also: nearly all actives have a fitted effect of over 55% in size
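No-CPT arm: Tdp1-/-;hTDP1 DT40 cells (400/well) plus compounds, incubated ≥48 hr at 37 °C. Readout CellTiter-Glo luminescence.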
HT1080NT lethal: qHTS for induction of synthetic lethality in tumor cells producing 2HG: qHTS for the HT-1080-NT fibrosarcoma cell line; HT-1080-NT fibrosarcoma viability, CellTiter-Glo ATP luminescence, 48 h; Potency, µM (titrated, usually from 46.1 µM), most hits filed as cytotoxic; 1.6% of 360,000 active;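 also: NT is the 2HG producing partner of a matched IDH1 knockdown line; nearly all actives have a fitted effect of over 55% in size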
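Toxicity toward the 2HG-producing NT line was scored as %Activity, normalised to DMSO and no-cell wells, from CellTiter-Glo luminescence after 48 hours' treatment.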
A number is an active result; i = inactive; ? = inconclusive; nt = no result shown; [ ] = remark or other dose. This is one part of a sample in which hits are shown more often than they occur. Unless noted, calls follow the shape of the dose curve; as a rule, active = well fitted curve in the direction sought with a large enough effect; inconclusive = small, poorly fitted or top-dose-only effect, or another doubt; inactive = no such curve, though single readings can be large; an effect the other way counts as inactive or inconclusive.

SMILES	HT1080 IDH1KD tx	12-LOX inh	IL-1B inflam inh	TDP1 cell CPT	TDP1 cell noCPT	HT1080NT lethal
COc1ccc(-c2noc(CC(=O)Nc3cc(OC)ccc3OC)n2)cc1	nt	i	nt	23µM	16µM	nt
COc1ccc(-c2c3c(nc4sc(C(=O)Nc5ccc(Cl)cc5)c(N)c24)CC(C)(C)CC3=O)cc1	nt	i	nt	16µM	8.2µM	nt
O=C(CNC(=O)c1ccccc1)N/N=C/C=C/c1ccccc1	i	i	i	i	i	i
CCOC1=C2[C@@H](CN(S(=O)(=O)c3ccccc3C)[C@H]2c2ccc(Cl)cc2)[C@H]2C(=O)N(C3CCCCC3)C(=O)[C@H]2C1	i	?	i	21µM	?	i
CCc1ccc(C2=NN(C(=O)Cc3ccc(OC)cc3)C(O)(C(F)(F)F)C2)cc1 (stereo unspecified)	nt	i	nt	nt	nt	nt
O=C(Nc1ccc(Nc2ccccc2)cc1)c1ccc(Cl)cc1Cl	?	i	?	15µM	?	i
CCCC(C)c1c(-c2ccccc2)ncn1CCNC(C)=O (stereo unspecified)	nt	i	nt	nt	nt	nt
COc1cc(CN2CCN(C(=O)c3cccc4ccccc34)CC2)cc(OC)c1OC	i	?	i	i	i	i
OC(c1ccc(F)c(F)c1)c1nc(-c2cccs2)cs1 (stereo unspecified)	i	?	i	?	?	i
Cc1cc(C[n+]2cc(Cl)ccc2N)c2ncccc2c1	i	i	-76	i	?	i
COc1cc(CCc2ccccc2)c(C(=O)O)c(O)c1CC=C(C)C	i	?	i	23.1µM	18.4µM	i
Cn1c(=O)[nH]c(=O)c2c1nc(N1CCN(Cc3ccccc3)CC1)n2CCCc1ccccc1	i	i	i	12µM	16µM	i
CC(=O)Oc1cccc(C(=O)Nc2ccc(-c3nc4cc(C)ccc4o3)cc2)c1	nt	i	nt	nt	nt	nt
CCCCNC(=O)C(Sc1ccccc1)c1ccccc1 (stereo unspecified)	i	i	i	i	i	i
COc1ccc(C(=O)Nc2nc3ccccc3[nH]2)cc1OC	?	?	i	i	i	i
Nc1cccc(OCCOc2ccccc2)c1	nt	i	nt	nt	nt	nt
O=C(c1ccccc1F)N1CCCN(c2cc(-c3ccccc3)[nH]n2)CC1	nt	i	nt	nt	nt	nt
COc1ccc(OCc2ccc(-c3nc(C#N)c(NCc4ccc(F)cc4)o3)o2)cc1	nt	i	nt	?	23.1µM	nt
O=C1Nc2cnccc2C2(CCN([S+](=O)([O-])c3cccc(C(F)(F)F)c3)C2)O1 (stereo unspecified)	nt	i	nt	nt	nt	nt
CC1(C(=O)N2CCc3ccccc32)CCCCC(=O)N1 (stereo unspecified)	nt	i	nt	nt	nt	nt
CS(=O)(=O)NC1CCN(C(=O)c2cnc3ccccc3n2)CC1	nt	i	nt	nt	nt	nt
NC(=O)c1cccc(-c2ccnc3c2CC(C(=O)NCc2cccc(Cl)c2)O3)c1 (stereo unspecified)	9.2µM	i	i	16µM	15µM	?
Cc1ccc(N2CC(NC(=O)c3cccc(CCC(C)(C)O)c3)CC2=O)cc1 (stereo unspecified)	nt	i	nt	nt	nt	nt
CC(NC(=O)C1CCN(CCOc2ccc(Cl)cc2)CC1)c1cccc2ccccc12 (stereo unspecified)	?	22µM	?	16µM	?	?
O=C(C(=O)N1CCN(c2ccncc2)CC1)c1cccc(Br)c1	i	?	i	14.6µM	14.6µM	i
CC(=O)Nc1ccc(NC(=O)c2sc3nc4n(c(=O)c3c2C)CCCCC4)cc1	i	i	i	12µM	10µM	i
COc1cncc(NC(=O)C2=NO[C@@H]3CN(Cc4ccc(O)c(Cl)c4)C[C@H]23)c1	nt	i	nt	nt	nt	nt
